The record followed here is ChEMBL document CHEMBL1961873, “Compounds: GSK PKIS; Assays: Nanosyn kinase panel” (2012).

Experiment [1] deals with Protein kinase C gamma type (Homo sapiens) (UniProt P05129). The note with it: at 1 µM.
Experiment [2] addresses T1, Protein kinase C iota type (Homo sapiens) (UniProt P41743).
T1 sequence (whole entry): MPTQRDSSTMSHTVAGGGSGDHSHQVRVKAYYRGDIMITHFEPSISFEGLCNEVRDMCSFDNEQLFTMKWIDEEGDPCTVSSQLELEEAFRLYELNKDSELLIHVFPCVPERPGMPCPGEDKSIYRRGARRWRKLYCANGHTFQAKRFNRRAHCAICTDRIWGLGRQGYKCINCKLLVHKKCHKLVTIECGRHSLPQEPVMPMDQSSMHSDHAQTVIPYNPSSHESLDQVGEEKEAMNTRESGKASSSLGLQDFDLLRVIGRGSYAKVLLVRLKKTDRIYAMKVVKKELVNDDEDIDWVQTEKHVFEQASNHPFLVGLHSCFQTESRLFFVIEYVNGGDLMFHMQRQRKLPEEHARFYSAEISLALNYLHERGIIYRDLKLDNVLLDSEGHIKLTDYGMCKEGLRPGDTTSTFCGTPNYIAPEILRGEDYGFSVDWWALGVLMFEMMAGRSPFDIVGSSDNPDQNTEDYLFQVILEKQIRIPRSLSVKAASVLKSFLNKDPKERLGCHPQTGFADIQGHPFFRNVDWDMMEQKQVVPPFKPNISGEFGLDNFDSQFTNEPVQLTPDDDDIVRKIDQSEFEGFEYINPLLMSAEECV
The note with it: at 0.1 µM.

Experiment [3] deals with T1, Protein kinase C iota type (Homo sapiens). The note with it: at 1 µM.
Experiment [4] concerns the target Protein kinase C theta type (Homo sapiens) (UniProt Q04759). The note with it: at 0.1 µM.
Experiment [5] shares this target. The note with it: at 1 µM.
For experiment [6], the target named is Protein kinase C beta type (Homo sapiens) (UniProt P05771). The note with it: at 0.1 µM.
Experiment [7] has the same target. The note with it: at 1 µM.
The target of experiment [8] is T2, Serine/threonine-protein kinase D1 (Homo sapiens) (UniProt Q15139).
T2 sequence (whole entry): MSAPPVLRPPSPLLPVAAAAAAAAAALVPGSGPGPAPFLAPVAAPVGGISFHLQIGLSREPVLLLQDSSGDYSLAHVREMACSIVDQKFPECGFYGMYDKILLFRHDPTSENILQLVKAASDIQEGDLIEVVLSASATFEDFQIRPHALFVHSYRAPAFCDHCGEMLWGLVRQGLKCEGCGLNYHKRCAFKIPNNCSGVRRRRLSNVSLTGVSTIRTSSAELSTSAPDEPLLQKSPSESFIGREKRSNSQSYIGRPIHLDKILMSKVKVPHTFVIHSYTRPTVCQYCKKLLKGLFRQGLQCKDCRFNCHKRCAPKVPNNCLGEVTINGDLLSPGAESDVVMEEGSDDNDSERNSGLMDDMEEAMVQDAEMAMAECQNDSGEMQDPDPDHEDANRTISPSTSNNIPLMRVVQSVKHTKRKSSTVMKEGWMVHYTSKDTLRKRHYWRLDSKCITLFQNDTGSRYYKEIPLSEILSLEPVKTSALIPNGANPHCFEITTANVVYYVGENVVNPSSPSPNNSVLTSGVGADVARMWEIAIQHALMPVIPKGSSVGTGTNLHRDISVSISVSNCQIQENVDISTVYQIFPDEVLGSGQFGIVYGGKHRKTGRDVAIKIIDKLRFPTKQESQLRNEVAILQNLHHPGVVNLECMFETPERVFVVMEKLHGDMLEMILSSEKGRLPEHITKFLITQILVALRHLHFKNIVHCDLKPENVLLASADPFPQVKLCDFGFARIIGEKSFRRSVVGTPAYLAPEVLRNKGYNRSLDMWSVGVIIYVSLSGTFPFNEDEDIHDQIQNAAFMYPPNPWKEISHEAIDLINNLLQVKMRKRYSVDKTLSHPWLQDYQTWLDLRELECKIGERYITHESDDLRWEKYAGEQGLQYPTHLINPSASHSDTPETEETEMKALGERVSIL
The note with it: at 0.1 µM.

Experiment [9] deals with T2, Serine/threonine-protein kinase D1 (Homo sapiens). The note with it: at 1 µM.
Experiment [10] concerns the target T3, Serine/threonine-protein kinase D2 (Homo sapiens) (UniProt Q9BZL6).
T3 sequence (whole entry): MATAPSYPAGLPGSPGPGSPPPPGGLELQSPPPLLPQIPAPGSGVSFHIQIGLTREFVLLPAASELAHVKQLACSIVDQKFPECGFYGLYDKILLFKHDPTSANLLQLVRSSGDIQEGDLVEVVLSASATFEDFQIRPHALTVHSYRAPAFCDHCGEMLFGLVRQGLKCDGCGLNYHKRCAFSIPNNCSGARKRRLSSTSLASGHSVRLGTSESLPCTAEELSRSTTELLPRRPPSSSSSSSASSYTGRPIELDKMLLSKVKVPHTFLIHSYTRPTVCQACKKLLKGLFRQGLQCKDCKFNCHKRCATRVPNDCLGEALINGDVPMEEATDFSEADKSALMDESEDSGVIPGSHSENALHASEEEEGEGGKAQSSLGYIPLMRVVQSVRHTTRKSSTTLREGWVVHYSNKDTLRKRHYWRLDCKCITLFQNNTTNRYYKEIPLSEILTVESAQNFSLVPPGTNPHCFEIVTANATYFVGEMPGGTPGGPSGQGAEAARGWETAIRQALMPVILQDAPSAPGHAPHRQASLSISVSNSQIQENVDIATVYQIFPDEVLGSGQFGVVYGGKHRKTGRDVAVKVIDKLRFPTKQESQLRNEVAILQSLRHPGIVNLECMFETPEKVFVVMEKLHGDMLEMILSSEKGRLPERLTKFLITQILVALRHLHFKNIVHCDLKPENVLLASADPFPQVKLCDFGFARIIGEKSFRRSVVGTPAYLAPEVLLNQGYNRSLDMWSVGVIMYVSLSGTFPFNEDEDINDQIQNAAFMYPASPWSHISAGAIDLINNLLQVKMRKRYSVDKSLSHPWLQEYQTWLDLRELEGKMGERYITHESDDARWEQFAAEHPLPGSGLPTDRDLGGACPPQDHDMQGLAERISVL
The note with it: at 0.1 µM.

Experiment [11] concerns the target T3, Serine/threonine-protein kinase D2 (Homo sapiens). The note with it: at 1 µM.
For experiment [12], the target named is T4, Serine/threonine-protein kinase D3 (Homo sapiens) (UniProt O94806).
T4 sequence (whole entry): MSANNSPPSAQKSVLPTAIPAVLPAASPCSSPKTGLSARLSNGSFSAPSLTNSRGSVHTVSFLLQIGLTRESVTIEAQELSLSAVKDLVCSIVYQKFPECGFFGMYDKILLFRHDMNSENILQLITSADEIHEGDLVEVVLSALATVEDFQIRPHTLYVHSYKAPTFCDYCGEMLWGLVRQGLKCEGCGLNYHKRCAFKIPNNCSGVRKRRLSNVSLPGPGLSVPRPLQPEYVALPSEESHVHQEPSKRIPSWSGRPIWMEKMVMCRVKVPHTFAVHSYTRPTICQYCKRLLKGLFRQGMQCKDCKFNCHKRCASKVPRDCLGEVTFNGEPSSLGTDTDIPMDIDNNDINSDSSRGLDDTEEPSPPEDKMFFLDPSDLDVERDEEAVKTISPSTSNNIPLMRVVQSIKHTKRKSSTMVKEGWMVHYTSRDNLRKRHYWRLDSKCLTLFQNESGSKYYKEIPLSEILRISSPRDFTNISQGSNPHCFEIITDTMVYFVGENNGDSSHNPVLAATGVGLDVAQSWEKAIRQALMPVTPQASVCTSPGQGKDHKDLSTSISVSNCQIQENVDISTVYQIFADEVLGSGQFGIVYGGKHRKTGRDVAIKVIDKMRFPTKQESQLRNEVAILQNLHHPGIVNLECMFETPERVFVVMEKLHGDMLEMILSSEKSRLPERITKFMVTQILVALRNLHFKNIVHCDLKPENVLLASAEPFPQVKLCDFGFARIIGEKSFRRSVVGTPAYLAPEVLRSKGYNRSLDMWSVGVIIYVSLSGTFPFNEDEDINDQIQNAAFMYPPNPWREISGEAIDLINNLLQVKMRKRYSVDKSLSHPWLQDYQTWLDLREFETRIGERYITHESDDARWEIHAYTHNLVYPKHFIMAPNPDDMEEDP
The note with it: at 0.1 µM.

Experiment [13] addresses T4, Serine/threonine-protein kinase D3 (Homo sapiens). The note with it: at 1 µM.
Experiment [14] concerns the target T5, cGMP-dependent protein kinase 1 (Homo sapiens) (UniProt Q13976).
T5 sequence (whole entry): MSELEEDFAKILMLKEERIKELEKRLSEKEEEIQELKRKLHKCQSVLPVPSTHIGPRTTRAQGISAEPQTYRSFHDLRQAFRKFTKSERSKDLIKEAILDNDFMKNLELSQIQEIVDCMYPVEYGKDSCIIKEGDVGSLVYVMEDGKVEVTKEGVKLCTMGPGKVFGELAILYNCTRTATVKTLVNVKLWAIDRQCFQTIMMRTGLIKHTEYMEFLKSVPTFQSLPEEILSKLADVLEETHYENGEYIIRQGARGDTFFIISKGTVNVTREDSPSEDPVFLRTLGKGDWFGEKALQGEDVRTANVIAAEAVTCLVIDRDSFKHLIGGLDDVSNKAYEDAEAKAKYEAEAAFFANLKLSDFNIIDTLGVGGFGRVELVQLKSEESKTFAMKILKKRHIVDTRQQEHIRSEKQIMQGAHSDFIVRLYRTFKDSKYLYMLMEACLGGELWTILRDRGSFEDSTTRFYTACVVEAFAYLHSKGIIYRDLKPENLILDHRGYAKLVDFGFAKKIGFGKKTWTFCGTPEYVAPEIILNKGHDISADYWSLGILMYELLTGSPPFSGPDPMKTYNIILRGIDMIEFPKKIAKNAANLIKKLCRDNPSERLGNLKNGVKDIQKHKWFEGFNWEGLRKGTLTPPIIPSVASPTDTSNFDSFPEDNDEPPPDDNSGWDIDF
The note with it: at 0.1 µM.

Experiment [15] concerns the target T5, cGMP-dependent protein kinase 1 (Homo sapiens). The note with it: at 1 µM.
Experiment [16] concerns the target T6, cGMP-dependent protein kinase 2 (Homo sapiens) (UniProt Q13237).
T6 sequence (whole entry): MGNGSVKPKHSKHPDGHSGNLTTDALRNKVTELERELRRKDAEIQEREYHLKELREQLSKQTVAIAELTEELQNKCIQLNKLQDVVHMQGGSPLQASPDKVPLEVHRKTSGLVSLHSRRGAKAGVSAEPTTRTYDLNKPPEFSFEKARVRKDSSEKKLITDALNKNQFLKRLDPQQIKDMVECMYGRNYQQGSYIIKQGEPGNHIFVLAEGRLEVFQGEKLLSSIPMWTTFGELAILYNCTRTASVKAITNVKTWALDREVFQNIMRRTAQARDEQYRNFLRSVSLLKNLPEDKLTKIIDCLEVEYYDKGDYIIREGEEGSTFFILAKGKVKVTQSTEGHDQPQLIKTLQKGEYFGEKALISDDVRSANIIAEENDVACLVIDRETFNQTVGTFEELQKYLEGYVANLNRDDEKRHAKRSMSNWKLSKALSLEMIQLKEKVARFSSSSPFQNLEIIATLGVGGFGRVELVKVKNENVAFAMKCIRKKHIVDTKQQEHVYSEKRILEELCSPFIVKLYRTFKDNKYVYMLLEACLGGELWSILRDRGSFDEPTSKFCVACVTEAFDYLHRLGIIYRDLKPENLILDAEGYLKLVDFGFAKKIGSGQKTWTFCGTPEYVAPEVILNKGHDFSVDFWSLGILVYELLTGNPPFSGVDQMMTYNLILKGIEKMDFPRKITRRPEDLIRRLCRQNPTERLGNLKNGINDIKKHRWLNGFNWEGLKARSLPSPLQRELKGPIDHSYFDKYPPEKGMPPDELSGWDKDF
The note with it: at 0.1 µM.

The target of experiment [17] is T6, cGMP-dependent protein kinase 2 (Homo sapiens). The note with it: at 1 µM.
Experiment [18] concerns the target T7, cAMP-dependent protein kinase catalytic subunit PRKX (Homo sapiens) (UniProt P51817).
T7 sequence (whole entry): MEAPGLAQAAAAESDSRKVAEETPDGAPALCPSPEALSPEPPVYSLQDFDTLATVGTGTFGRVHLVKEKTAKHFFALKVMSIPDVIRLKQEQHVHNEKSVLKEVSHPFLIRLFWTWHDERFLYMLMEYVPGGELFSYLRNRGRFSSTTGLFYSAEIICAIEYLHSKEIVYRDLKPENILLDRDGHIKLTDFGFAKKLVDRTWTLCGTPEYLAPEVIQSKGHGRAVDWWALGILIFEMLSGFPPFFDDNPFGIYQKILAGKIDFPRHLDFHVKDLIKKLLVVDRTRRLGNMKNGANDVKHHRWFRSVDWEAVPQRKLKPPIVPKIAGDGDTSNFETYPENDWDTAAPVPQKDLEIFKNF
The note with it: at 0.1 µM.

For experiment [19], the target named is T7, cAMP-dependent protein kinase catalytic subunit PRKX (Homo sapiens). The note with it: at 1 µM.
The target in experiment [20] is Rho-associated protein kinase 1 (Homo sapiens) (UniProt Q13464). The note with it: at 0.1 µM.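 Further: values are mean percent inhibition of ROCK1.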
Sequence of Rho-associated protein kinase 1 (Homo sapiens) (Q13464 2-1354 limits assumed): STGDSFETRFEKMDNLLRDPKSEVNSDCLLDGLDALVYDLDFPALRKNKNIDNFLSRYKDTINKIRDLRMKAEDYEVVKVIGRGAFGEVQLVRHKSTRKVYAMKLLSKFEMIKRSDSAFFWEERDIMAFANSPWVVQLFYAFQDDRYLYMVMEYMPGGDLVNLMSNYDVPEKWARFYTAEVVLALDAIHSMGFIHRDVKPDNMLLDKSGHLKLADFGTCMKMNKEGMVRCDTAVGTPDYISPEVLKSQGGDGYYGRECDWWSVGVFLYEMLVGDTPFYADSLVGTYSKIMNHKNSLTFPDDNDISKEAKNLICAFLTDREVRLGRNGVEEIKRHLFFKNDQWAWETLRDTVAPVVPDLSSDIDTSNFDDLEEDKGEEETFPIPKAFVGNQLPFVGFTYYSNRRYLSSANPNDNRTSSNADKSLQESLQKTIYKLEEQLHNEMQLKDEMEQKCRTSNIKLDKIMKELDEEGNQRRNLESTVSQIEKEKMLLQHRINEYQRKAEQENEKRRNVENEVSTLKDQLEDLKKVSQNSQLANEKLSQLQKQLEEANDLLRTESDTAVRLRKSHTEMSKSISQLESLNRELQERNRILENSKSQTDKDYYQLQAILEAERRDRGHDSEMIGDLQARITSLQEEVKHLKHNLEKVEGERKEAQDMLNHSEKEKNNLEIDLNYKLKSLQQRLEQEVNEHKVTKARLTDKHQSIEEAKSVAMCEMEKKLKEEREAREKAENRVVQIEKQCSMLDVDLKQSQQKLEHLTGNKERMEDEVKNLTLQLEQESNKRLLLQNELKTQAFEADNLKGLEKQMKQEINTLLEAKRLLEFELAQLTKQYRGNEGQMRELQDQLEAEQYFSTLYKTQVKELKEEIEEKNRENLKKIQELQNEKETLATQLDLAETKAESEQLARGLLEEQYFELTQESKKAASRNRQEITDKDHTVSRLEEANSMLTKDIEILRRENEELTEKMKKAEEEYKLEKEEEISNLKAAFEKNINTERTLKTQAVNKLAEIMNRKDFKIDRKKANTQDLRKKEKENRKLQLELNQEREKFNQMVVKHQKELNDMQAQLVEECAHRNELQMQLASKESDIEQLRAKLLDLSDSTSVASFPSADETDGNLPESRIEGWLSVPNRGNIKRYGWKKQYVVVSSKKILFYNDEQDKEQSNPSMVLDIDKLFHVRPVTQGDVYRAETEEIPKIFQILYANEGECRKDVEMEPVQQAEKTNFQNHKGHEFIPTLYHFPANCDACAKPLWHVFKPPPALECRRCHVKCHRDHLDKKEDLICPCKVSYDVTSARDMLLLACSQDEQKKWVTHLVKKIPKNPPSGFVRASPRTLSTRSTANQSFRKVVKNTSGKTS

Sequence of Protein kinase C theta type (Homo sapiens) (Q04759 whole entry, looked up): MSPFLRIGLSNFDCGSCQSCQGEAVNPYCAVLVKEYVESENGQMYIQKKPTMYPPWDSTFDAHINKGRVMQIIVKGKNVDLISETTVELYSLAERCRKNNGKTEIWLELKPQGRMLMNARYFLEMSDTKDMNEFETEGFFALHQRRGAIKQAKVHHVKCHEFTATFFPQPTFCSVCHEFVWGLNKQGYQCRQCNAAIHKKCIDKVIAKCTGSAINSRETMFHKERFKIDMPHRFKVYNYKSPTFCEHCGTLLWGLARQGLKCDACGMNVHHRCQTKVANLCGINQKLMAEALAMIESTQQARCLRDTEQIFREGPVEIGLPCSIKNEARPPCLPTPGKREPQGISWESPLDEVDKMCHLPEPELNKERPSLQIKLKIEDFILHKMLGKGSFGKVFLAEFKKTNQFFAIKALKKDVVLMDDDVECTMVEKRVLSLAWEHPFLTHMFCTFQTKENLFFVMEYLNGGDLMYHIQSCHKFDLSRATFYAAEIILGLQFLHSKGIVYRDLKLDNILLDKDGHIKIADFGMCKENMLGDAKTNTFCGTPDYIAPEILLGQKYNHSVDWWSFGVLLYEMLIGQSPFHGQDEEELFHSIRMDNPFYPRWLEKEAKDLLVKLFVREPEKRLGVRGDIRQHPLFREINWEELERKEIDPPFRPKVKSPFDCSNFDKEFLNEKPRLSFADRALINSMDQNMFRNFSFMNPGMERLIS
Sequence of Protein kinase C beta type (Homo sapiens) (P05771 2-671 limits assumed): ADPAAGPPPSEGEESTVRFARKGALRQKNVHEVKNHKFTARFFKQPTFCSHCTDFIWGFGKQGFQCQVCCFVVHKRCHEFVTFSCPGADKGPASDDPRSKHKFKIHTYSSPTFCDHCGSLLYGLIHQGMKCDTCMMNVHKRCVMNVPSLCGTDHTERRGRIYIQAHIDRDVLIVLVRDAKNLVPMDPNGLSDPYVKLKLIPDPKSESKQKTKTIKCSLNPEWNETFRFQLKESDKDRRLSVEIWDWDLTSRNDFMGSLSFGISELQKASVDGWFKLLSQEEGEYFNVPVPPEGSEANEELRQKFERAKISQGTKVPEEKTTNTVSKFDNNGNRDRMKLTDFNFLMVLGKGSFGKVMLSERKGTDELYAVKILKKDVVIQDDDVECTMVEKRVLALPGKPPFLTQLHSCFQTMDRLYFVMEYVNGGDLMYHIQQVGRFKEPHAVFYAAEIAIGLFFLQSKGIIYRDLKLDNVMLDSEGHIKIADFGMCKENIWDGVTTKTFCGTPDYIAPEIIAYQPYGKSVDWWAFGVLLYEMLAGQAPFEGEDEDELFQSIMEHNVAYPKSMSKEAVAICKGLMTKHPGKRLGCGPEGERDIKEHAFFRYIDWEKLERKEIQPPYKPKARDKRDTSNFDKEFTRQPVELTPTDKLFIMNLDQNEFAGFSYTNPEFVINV

Regarding `CS(=O)(=O)CCNCc1cc(-c2cc3c(Nc4ccc(OCc5cccc(F)c5)c(Cl)c4)ncnc3s2)cs1`, the inhibition in experiment [1] was 0.58%; in [2], 1.33%; in experiment [3], 1.53%; in experiment [4], 2.91%; in [5] it was 4.44%; in experiment [6], 0.62%. The inhibition in [7] is 2%; in [8] it was 4.69%; in [9], 8.12%; in experiment [10] it was 4.1%; in experiment [11], 4.68%; in [12], 4.68%. Also, the inhibition in experiment [13] came to 5.41%; in experiment [14] it was 4.85%; in experiment [15] it was 8.33%; in [16], 3.09%; in experiment [17], 4.67%; in experiment [18], 1.65%. Further, the inhibition in [19] is 2.04%; in experiment [20] it was 3.25%.
